Experimental data reported in PubChem BioAssay (NCI).
About 79,000 compounds went through this panel and 15% of them were active in at least one assay; those are over-represented in the sample as a whole. Rule as the data show it: active = growth inhibition above about 70%; inactive = the rest.

Experiments:
[1] = NCI Yeast Anticancer Drug Screen. Data for the rad50 strain (AID 155);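 also: 0% = growth of vehicle-only cultures of the same strain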; settings: S. cerevisiae rad50 strain growth inhibition; at 50.0 µM; stronger effect = higher value
Procedure, shortened: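 A DNA repair-deficient yeast mutant serves as the test organism; compound-induced growth inhibition is calculated against vehicle-treated cells.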

[2] = NCI Yeast Anticancer Drug Screen. Data for the mec2-1 strain (AID 157); settings: S. cerevisiae mec2-1 strain, at 50.0 µM, stronger effect = higher value
Procedure, shortened: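 mec2-1 yeast strain, carrying an alteration in DNA damage repair or cell cycle control, was exposed to compounds; growth inhibition was measured relative to vehicle-treated controls.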

[3] = NCI Yeast Anticancer Drug Screen. Data for the sgs1 mgt1 strain (AID 161);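 also: 0% = growth of cultures given vehicle only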; settings: S. cerevisiae sgs1 mgt1 strain, at 50.0 µM, stronger effect = higher value
Procedure, shortened: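 Growth of a repair-deficient yeast mutant was monitored after compound treatment and expressed as inhibition relative to vehicle-treated cultures.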

[4] = NCI Yeast Anticancer Drug Screen. Data for the cln2 rad14 strain (AID 165);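 also: 0% = growth equal to vehicle treated cultures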; settings: S. cerevisiae cln2 rad14 strain, at 50.0 µM, stronger effect = higher value
Procedure, shortened: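 Yeast carrying cln2 and rad14 alterations (cell cycle control and DNA damage repair) were exposed to compounds. Growth inhibition was measured against vehicle-treated controls.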

[5] = NCI Yeast Anticancer Drug Screen. Data for the bub3 strain (AID 167); settings: S. cerevisiae bub3 mutant strain, at 50.0 µM, stronger effect = higher value
Procedure, shortened: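 Inhibition values come from growth of compound-treated mutant yeast normalised to vehicle-treated controls.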

[6] = NCI Yeast Anticancer Drug Screen. Data for the mlh1 rad18 strain (AID 175); settings: S. cerevisiae mlh1 rad18 strain growth inhibition; at 50.0 µM; stronger effect = higher value
Procedure, shortened: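 Growth inhibition of the yeast strain was measured after compound exposure and expressed relative to vehicle-treated controls. The strain carries defined defects in DNA damage repair.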

Measured: growth inhibition

CCCCCCCCCCn1cnc2c(=O)[nH]c(N)nc21
inactive: [1] 1.85% | [2] 2.75% | [3] 9.7% | [4] -0.25% | [5] 2.8% | [6] -4.85%

C[Si](C)(C)C#CCOC=C1CC1
inactive: [1] 26% | [2] -39.5% | [3] -27.2% | [4] 9.15% | [5] -11.7% | [6] -34.5%

O=C(CCC(NC(=O)OCc1ccccc1)C(=O)OCc1ccccc1)Nc1cccc(OCc2ccccc2)c1 (stereo unspecified)
inactive: [1] -16.2% | [2] -18.1% | [3] -1.15% | [4] -23.6% | [5] -20% | [6] -27.4%

O=C1C2C3C=CC(CC3)C2C(=O)C2C3C=CC(C3)C12 (stereo unspecified)
inactive: [1] 1.15% | [2] 24.1% | [3] 26.9% | [4] -14.8% | [5] -1.45% | [6] 32.3%

N=c1nc2n(cc1F)C1OC(CO)C(O)C1O2 (stereo unspecified)
inactive: [1] -18.1% | [2] 7.7% | [3] 15.3% | [4] -37.3% | [5] -0.1% | [6] -8%

c1ccc(-c2ccc3ncccc3c2)cc1
inactive: [1] -17.9% | [2] 3.5% | [3] 5.05% | [4] -34.4% | [5] -0.4% | [6] 2.3%

CCCCCCCCCCCCC(O)C(=O)O (stereo unspecified)
inactive: [1] 12.3% | [2] -17.9% | [3] 10.2% | [4] 12.8% | [5] 35.7% | [6] -39.7%

Cc1ccc(NC(=O)OCC(F)(F)F)cc1NC(=O)OCC(F)(F)F
inactive: [1] 1.9% | [2] 29.3% | [3] 26.1% | [4] -0.9% | [5] 16.8% | [6] 1.95%

O=C(CNS(=O)(=O)c1ccccc1)c1ccc(Cl)cc1Cl
inactive: [1] 31.6% | [2] 36.2% | [3] 53% | [4] 22.3% | [5] 54.5% | [6] 53.8%

CCN(CC)CCCC(C)NCc1ccnc2cc(Cl)ccc12 (stereo unspecified)
inactive: [1] -3.35% | [2] -8.05% | [3] 5.95% | [4] -21.4% | [5] 1.65% | [6] 25.4%

CCC(C(=O)O)C(=O)O
inactive: [1] -16.9% | [2] -38.4% | [3] -23.7% | [4] 14.3% | [5] -7.75% | [6] 10.3%

CC(=O)NOCC1NC(=O)C(CONC(C)=O)NC1=O (stereo unspecified)
inactive: [1] 14% | [2] 18.1% | [3] -47.1% | [4] -3.4% | [5] -48.2% | [6] -54.6%

Oc1ccc2ccccc2c1C(c1cccc2ccccc12)N1CCCCC1 (stereo unspecified)
inactive: [1] 16.1% | [2] 1.4% | [3] 9.7% | [4] 3.2% | [5] 16.1% | [6] 53.8%

CCC1OC(=O)CC(O)C(C)C(OC2OC(C)CC(N(C)C)C2O)C(CC=O)CC(C)C(=O)/C=C/C2(C)OC2C1C (stereo unspecified)
inactive: [1] -6.9% | [2] -7.55% | [3] -11.3% | [4] -1.55% | [5] -14% | [6] 1.8%

c1ccc(N2CCN(c3ccccn3)CC2)nc1
inactive: [1] -2.65% | [2] -13.6% | [3] 2.5% | [4] -21.5% | [5] -13.7% | [6] -5.1%

O=C(O)c1ccccc1Cc1c[nH]c2ccccc12
inactive: [1] -37.3% | [2] 4.95% | [3] -0.8% | [4] -15.3% | [5] 41.3% | [6] -5.05%

CSc1ccc(OC(=O)C(C)NC(=O)C(CO)NC(=O)OCc2ccccc2)cc1 (stereo unspecified)
inactive: [1] 5.85% | [2] 1.55% | [3] -1.05% | [4] -2% | [5] -1.6% | [6] 15.2%

COc1ccc(NC(=O)Oc2ccccc2-c2ccccc2)cc1
inactive: [1] 1.1% | [2] 14.3% | [3] -1.7% | [4] -18.1% | [5] -6.7% | [6] -12.3%

Brc1cnc2nc(Cc3ccccc3)[nH]c2c1
inactive: [1] 5.05% | [2] 7.7% | [3] 17.3% | [4] -52.3% | [5] 27% | [6] 2.9%

CCOC(=O)C1Sc2ccccc2N=C1C (stereo unspecified)
inactive: [1] 0% | [2] -15.8% | [3] -2.45% | [4] -1.25% | [5] -10.6% | [6] 2.6%

Cc1c([O-])[n+]2cccc3ccn(c1=O)c32
inactive: [1] -28.7% | [2] -13.6% | [3] -16.7% | [4] -11.1% | [5] -2.4% | [6] 12.1%

C#CC(NC(C)(C)CC(C)(C)C)C(C)C (stereo unspecified)
inactive: [1] 31.1% | [2] 4.25% | [3] 0.55% | [4] 6.8% | [5] 4.1% | [6] 12.2%

[N-]=[N+]=C1C(=O)NC(=O)N2C3OC(CO[C@@H]12)C(O)C3O (stereo partly specified)
inactive: [1] -24.2% | [2] -1.65% | [3] -16.2% | [4] 32.2% | [5] -8.2% | [6] -39%

Cc1cc(C)c(C(=O)c2cccc(Cl)c2)c(C)c1
inactive: [1] -13% | [2] 4.7% | [3] 5.55% | [4] -56.9% | [5] 34.4% | [6] 22%

O=C(O)C1CSC(c2cccs2)N1 (stereo unspecified)
inactive: [1] -19.2% | [2] -46.5% | [3] -4.4% | [4] 1.4% | [5] -32.2% | [6] -8.1%

CC(=O)c1c2c(cc3c1CCC3)CCC2
inactive: [1] -15.4% | [2] -47.2% | [3] -20.1% | [4] -26% | [5] -21.7% | [6] -0.8%

O=C(O)C1(CC(CCCN2CCCCC2)c2ccccc2)CCCC1 (stereo unspecified)
inactive: [1] -40% | [2] -9.65% | [3] -4.1% | [4] 6.4% | [5] -15.4% | [6] -36.3%

COc1ccc(N2C(=O)OC3(CCN(Cc4ccccc4)CC3)C2=O)cc1
inactive: [1] -1.55% | [2] 13.2% | [3] 7.7% | [4] 8.25% | [5] 8% | [6] 16.4%

CCCCCCCC/C=C\CCCCCCCCOC(=O)CC(O)C(=O)OCCCCCCCC/C=C\CCCCCCCC (stereo unspecified)
inactive: [1] -22.6% | [2] -4.05% | [3] -7.5% | [4] -22.9% | [5] -9.8% | [6] -17.2%

Cc1c(Cl)cccc1NC(=O)Nc1ccccc1
inactive: [1] -1.35% | [2] 3.3% | [3] -6.25% | [4] -8.1% | [5] 4.1% | [6] 7.65%

O=C1OC(c2ccc(Cl)cc2)=C/C1=C/c1ccccn1
inactive: [1] -1.4% | [2] 10% | [3] 5.2% | [4] -34% | [5] 4.55% | [6] 11.3%

C[N+](C)(C)C(Cc1c[nH]c(=S)[nH]1)C(=O)O (stereo unspecified)
inactive: [1] -14.9% | [2] -44.4% | [3] -31.1% | [4] 9.45% | [5] -8.4% | [6] -20.4%

CCc1nnc(CC)n1N1C(=O)CCC1=O
inactive: [1] 24.1% | [2] 28.1% | [3] 26.2% | [4] 11.1% | [5] 24.8% | [6] 21.7%

CCCCc1c(O)c2c(=O)[nH]c(C)nc2oc1=O
inactive: [1] -9.8% | [2] -5.95% | [3] -9.65% | [4] -13.2% | [5] -32.4% | [6] 10.9%

CCCCCCCCCCCCCCCCCC(=O)N/N=C\c1ccc(O)c(OC)c1
inactive: [1] -11.6% | [2] -13.6% | [3] -9.35% | [4] -56.8% | [5] -2.55% | [6] 6.5%

COc1ccc2c(c1)CCC1=C2CC2C(=O)C1(C)CCC2(C)OC(C)=O (stereo unspecified)
inactive: [1] -4.35% | [2] -11.1% | [3] -1.3% | [4] -40.5% | [5] 10.1% | [6] -14.2%

O=C1CCC(=O)O1
inactive: [1] -8.6% | [2] 17% | [3] -11.7% | [4] 6.45% | [5] 3.95% | [6] -51.9%

CC(C)(C)C(=O)CC(=O)C(C)(C)C
inactive: [1] -3.9% | [2] -9.5% | [3] 2.25% | [4] -57.4% | [5] -2.8% | [6] -15.8%

CC(=O)c1cccc2ccccc12
inactive: [1] -7.8% | [2] 5.55% | [3] 3.65% | [4] -9.1% | [5] -11.1% | [6] -5.95%

CC(=O)c1cccc(NC(=O)c2cccc(Cl)c2)c1
inactive: [1] -1.9% | [2] -4.3% | [3] 24.5% | [4] -16.1% | [5] 20.4% | [6] 20.9%

Cc1csnn1
inactive: [1] -12.7% | [2] -17.9% | [3] 8.5% | [4] -1.4% | [5] -1.6% | [6] -21.6%
